Results taken from PubChem BioAssay (NCI).
Compounds without any hit were thinned out: in the full panel of roughly 79,000, 15% have a hit. Unmarked numbers belong to inactive results. Activity calls are given as the source filed them. Rule as the data show it: active = growth inhibition above about 70%; inactive = the rest.

Assay: NCI Yeast Anticancer Drug Screen. Data for the cln2 rad14 strain (AID 165);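 also: 0% = growth equal to vehicle treated cultures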
Conditions: S. cerevisiae cln2 rad14 strain, at 50.0 µM, hits give high values
Procedure, shortened: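 Compounds are applied to the cln2 rad14 yeast strain, and growth is then compared with that of vehicle-treated cultures to give inhibition.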

Structure (SMILES) | growth inhibition
Cc1ccc(O)c(C(c2cc(C)ccc2O)c2ccccc2Cl)c1 | 98.6% (active)
O=c1ssc(=Nc2ccc(Cl)cc2)n1-c1ccc(Cl)cc1 | 87.9% (active)
CC(=O)OC1CCC2(C)C(CCC3C4=CCC(C5COC(=O)C5)C4(C)CCC32)C1 (stereo not given) | 63.1%
CCN(CC)CCCC(C)Nc1cc(F)cc2cccnc12 (stereo not given) | 44.9%
CC1CN(CCCN2c3ccccc3Sc3ccc(Cl)cc32)C(C)(C)C1 (stereo not given) | 99.3% (active)
O=S(=O)(O)c1ccc2c(c1)C1C(C3C2C2(Cl)C(Cl)=C(Cl)C3(Cl)C2(Cl)Cl)C2(Cl)C(Cl)=C(Cl)C1(Cl)C2(Cl)Cl (stereo not given) | 83.7% (active)
OC(CN1CCC(c2ccccc2)CC1)c1ccc(Br)cc1 (stereo not given) | 76.8% (active)
CCOC(=O)/C(C#N)=C\c1cccc2ccccc12 | -12.4%
COc1ccc2c(c1)CCC(N1CCCC(O)C1)C2 (stereo not given) | 23.2%
COc1cccc(N2CCN(CC(O)COc3cc4c(c5c3CCCC5)CCCC4)CC2)c1 (stereo not given) | 58.8%
CC(=O)Oc1ccc(Cl)cc1Cc1cc(Cl)ccc1OC(C)=O | 89.2% (active)
CC(O)c1c2c(cc3c1CC1(C3)Cc3cc4c(c(C(C)O)c3C1)CCC4)CCC2 (stereo not given) | 86.7% (active)
O=c1c2ccccc2nc(-c2ccccc2)n1NC(=S)Nc1ccc(Cl)cc1[N+](=O)[O-] | -29.4%
O=C(CCCN1CCc2[nH]c3cc(F)ccc3c2C1)c1ccc(F)cc1 | 84.4% (active)
OC(C(=Nc1ccccc1)c1ccccc1)c1ccccc1 (stereo not given) | 98.8% (active)
N#CC1CCCC(Cc2ccccc2)(c2ccccc2)C1=O (stereo not given) | 95% (active)
CC(OC(=O)Nc1cccc(Cl)c1)c1ccccc1 (stereo not given) | 99% (active)
O=C(O)/C=C/c1c2ccccc2cc2ccccc12 | 96.9% (active)
Cc1c[nH]c2c(O)cc3c(c12)[C@H](CCl)CN3C(=O)c1cc2cc(NC(=O)Nc3ccc4[nH]c(C(=O)N5C[C@@H](CCl)c6c5cc(O)c5[nH]cc(C)c65)cc4c3)ccc2[nH]1 | -3.3%
Cc1ccc(S(=O)(=O)OC(C=O)C(O)C(O)COC(c2ccccc2)(c2ccccc2)c2ccccc2)cc1 (stereo not given) | 84.8% (active)

Structure (SMILES) | growth inhibition
COc1cc2c(cc1C(C)C)CCC1C(C)(C#N)CCCC21C (stereo not given) | 80.1% (active)
Fc1ccc(NC(=S)SCc2ccc(Cl)c(Cl)c2)c(F)c1 | 98.8% (active)
COC(=O)/C=C(\NC1CC(OC2C[C@](O)(C(C)=O)Cc3c(O)c4c(c(O)c32)C(=O)c2c(OC)cccc2C4=O)OC(C)C1O)C(=O)OC (stereo not given in full) | 94.9% (active)
O=C1CSC(=S)N1c1ccc(F)cc1F | -9%
CS(=O)(=O)OCCN(CCOS(C)(=O)=O)c1ccc(C=Nc2ccc3ccccc3c2)c(Cl)c1 | 35.4%
CN(C)C(=O)Nc1ccc(Cc2ccc(NC(=O)N(C)C)cc2)cc1 | 3.65%
O=c1c(Cl)c(Cl)c(=O)c2sc3cc(Cl)ccc3[nH]c1=2 | 95% (active)
O=S(=O)(O)C(O)c1ccc2ccc3cccc4ccc1c2c34 (stereo not given) | 77.5% (active)
N#Cc1cc([N+](=O)[O-])ccc1NC(=O)/C(=N/N)C(C(=O)c1ccc(Cl)c(Cl)c1)C1OC(=O)c2ccccc21 (stereo not given) | 90.2% (active)
O=C(Nc1ccc(Cl)c(Cl)c1Cl)Oc1c(Cl)c(Cl)c(Cl)c(Cl)c1Cl | 99.2% (active)
O=[N+]([O-])c1cc(Cl)cc2c1nc(NCCO)c1ccccc12 | 65%
CCNc1nc(C(F)(F)F)nc2nc[nH]c12 | 92.7% (active)
CC1CCN(CCOC(=O)C(c2ccccc2)C2C=CCCC2)C1 (stereo not given) | 41.8%
CCOC(=O)c1c(N)sc2c1CCCCC2 | 27.6%
CC(C(O)Cc1ccccc1)N(C)N=Nc1ccc([N+](=O)[O-])cc1 (stereo not given) | 28.3%
O=[N+]([O-])c1ccc(/C=c2\sc3scc(-c4ccc([N+](=O)[O-])cc4)[n+]3\c2=C/c2ccc([N+](=O)[O-])cc2)cc1 | 69.3%
Oc1cc(C(c2ccccc2)c2ccccc2)c2ccccc2c1O | 97.7% (active)
CC1=CC2OC3CC4OC(=O)/C=C/C=C/C(C(C)O)OCC(=O)C(C)CC(=O)OCC2(CC1)C4(C)C31CO1 (stereo not given) | 91.3% (active)
CC(NNC(=S)N1CCCCCC1)c1cc2ccccc2cn1 (stereo not given) | 68.5%
CC(C)C1=CC23CCC4C(C)(C(=O)O)CCCC4(C)C2CC1C1C(=O)C=CC(=O)C13 (stereo not given) | 62%

Assay: NCI Yeast Anticancer Drug Screen. Data for the bub3 strain (AID 167)
Conditions: S. cerevisiae bub3 mutant strain, at 5.0 µM (retest, dose inferred, filed as 0.5), hits give high values
Procedure, shortened: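 Steps: expose the mutant yeast strain to compound; grow alongside vehicle-treated cultures; measure growth; express inhibition against the vehicle cultures.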

Structure (SMILES) | growth inhibition
Cc1ccc(O)c(C(c2cc(C)ccc2O)c2ccccc2Cl)c1 | 85% (active)
O=c1ssc(=Nc2ccc(Cl)cc2)n1-c1ccc(Cl)cc1 | 74% (active)
CC(=O)OC1CCC2(C)C(CCC3C4=CCC(C5COC(=O)C5)C4(C)CCC32)C1 (stereo not given) | 4%
CCN(CC)CCCC(C)Nc1cc(F)cc2cccnc12 (stereo not given) | 15%
CC1CN(CCCN2c3ccccc3Sc3ccc(Cl)cc32)C(C)(C)C1 (stereo not given) | 21%
O=S(=O)(O)c1ccc2c(c1)C1C(C3C2C2(Cl)C(Cl)=C(Cl)C3(Cl)C2(Cl)Cl)C2(Cl)C(Cl)=C(Cl)C1(Cl)C2(Cl)Cl (stereo not given) | 21%
OC(CN1CCC(c2ccccc2)CC1)c1ccc(Br)cc1 (stereo not given) | 58%
CCOC(=O)/C(C#N)=C\c1cccc2ccccc12 | -4%
COc1ccc2c(c1)CCC(N1CCCC(O)C1)C2 (stereo not given) | 11%
COc1cccc(N2CCN(CC(O)COc3cc4c(c5c3CCCC5)CCCC4)CC2)c1 (stereo not given) | 12%
CC(=O)Oc1ccc(Cl)cc1Cc1cc(Cl)ccc1OC(C)=O | -3%
CC(O)c1c2c(cc3c1CC1(C3)Cc3cc4c(c(C(C)O)c3C1)CCC4)CCC2 (stereo not given) | -50%
O=c1c2ccccc2nc(-c2ccccc2)n1NC(=S)Nc1ccc(Cl)cc1[N+](=O)[O-] | -5%
O=C(CCCN1CCc2[nH]c3cc(F)ccc3c2C1)c1ccc(F)cc1 | -30%
OC(C(=Nc1ccccc1)c1ccccc1)c1ccccc1 (stereo not given) | 15%
N#CC1CCCC(Cc2ccccc2)(c2ccccc2)C1=O (stereo not given) | 10%
CC(OC(=O)Nc1cccc(Cl)c1)c1ccccc1 (stereo not given) | 11%
O=C(O)/C=C/c1c2ccccc2cc2ccccc12 | 71% (active)
Cc1c[nH]c2c(O)cc3c(c12)[C@H](CCl)CN3C(=O)c1cc2cc(NC(=O)Nc3ccc4[nH]c(C(=O)N5C[C@@H](CCl)c6c5cc(O)c5[nH]cc(C)c65)cc4c3)ccc2[nH]1 | 34%
Cc1ccc(S(=O)(=O)OC(C=O)C(O)C(O)COC(c2ccccc2)(c2ccccc2)c2ccccc2)cc1 (stereo not given) | 98% (active)

Structure (SMILES) | growth inhibition
COc1cc2c(cc1C(C)C)CCC1C(C)(C#N)CCCC21C (stereo not given) | 0%
Fc1ccc(NC(=S)SCc2ccc(Cl)c(Cl)c2)c(F)c1 | 11%
COC(=O)/C=C(\NC1CC(OC2C[C@](O)(C(C)=O)Cc3c(O)c4c(c(O)c32)C(=O)c2c(OC)cccc2C4=O)OC(C)C1O)C(=O)OC (stereo not given in full) | 7%
O=C1CSC(=S)N1c1ccc(F)cc1F | -3%
CS(=O)(=O)OCCN(CCOS(C)(=O)=O)c1ccc(C=Nc2ccc3ccccc3c2)c(Cl)c1 | 0%
CN(C)C(=O)Nc1ccc(Cc2ccc(NC(=O)N(C)C)cc2)cc1 | -19%
O=c1c(Cl)c(Cl)c(=O)c2sc3cc(Cl)ccc3[nH]c1=2 | 6%
O=S(=O)(O)C(O)c1ccc2ccc3cccc4ccc1c2c34 (stereo not given) | -3%
N#Cc1cc([N+](=O)[O-])ccc1NC(=O)/C(=N/N)C(C(=O)c1ccc(Cl)c(Cl)c1)C1OC(=O)c2ccccc21 (stereo not given) | 11%
O=C(Nc1ccc(Cl)c(Cl)c1Cl)Oc1c(Cl)c(Cl)c(Cl)c(Cl)c1Cl | 10%
O=[N+]([O-])c1cc(Cl)cc2c1nc(NCCO)c1ccccc12 | 20%
CCNc1nc(C(F)(F)F)nc2nc[nH]c12 | -4%
CC1CCN(CCOC(=O)C(c2ccccc2)C2C=CCCC2)C1 (stereo not given) | 9%
CCOC(=O)c1c(N)sc2c1CCCCC2 | -71%
CC(C(O)Cc1ccccc1)N(C)N=Nc1ccc([N+](=O)[O-])cc1 (stereo not given) | 23%
O=[N+]([O-])c1ccc(/C=c2\sc3scc(-c4ccc([N+](=O)[O-])cc4)[n+]3\c2=C/c2ccc([N+](=O)[O-])cc2)cc1 | 99% (active)
Oc1cc(C(c2ccccc2)c2ccccc2)c2ccccc2c1O | 10%
CC1=CC2OC3CC4OC(=O)/C=C/C=C/C(C(C)O)OCC(=O)C(C)CC(=O)OCC2(CC1)C4(C)C31CO1 (stereo not given) | 60%
CC(NNC(=S)N1CCCCCC1)c1cc2ccccc2cn1 (stereo not given) | 87% (active)
CC(C)C1=CC23CCC4C(C)(C(=O)O)CCCC4(C)C2CC1C1C(=O)C=CC(=O)C13 (stereo not given) | 91% (active)
